Screening results deposited in PubChem by several laboratories.
SENP7 inh = SENP7 protease inhibition; AID 434973; recombinant SENP7, Z-RLRGG-aminoluciferin luminescence, 40 min; 330,000 compounds, 1.5% hits; inhibition, % at 5 µM;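 active means inhibition above about 50% at the single test dose, limit read from the data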
EBI2 antag = blocks human EBI2 receptor beta-arrestin signaling. P32249. EBI2 beta-arrestin recruitment, luminescence, 7a,25-OHC stimulated. inhibition, % at 5 µM. 360,000 compounds, 0.81% hits. AID 651636; in the data active means inhibition above about 38%;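 further: enzyme fragment complementation signal reports receptor beta-arrestin coupling in cells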
AHR activator = human AHR activation. AHR-responsive luciferase reporter cells, luminescence. activation, % at 5 µM. AID 2796. 320,000 compounds, 2.5% hits; in the data active means activation above about 47%
SENP6 inh = SENP6 protease inhibition; 330,000 compounds, 1.8% hits; Q9GZR1; inhibition, % at 10 µM; AID 2599; Recombinant SENP6 catalytic domain, aminoluciferin luminescence;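 active means inhibition above about 50% at the single tested dose, limit read from the data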
SENP8 block-1 = blocks the human protease SENP8 | 330,000 compounds, 1.2% hits | AID 2540 | inhibition, % at 10 µM | purified SENP8, Z-RLRGG-aminoluciferin cleavage, luminescence; in the data active means inhibition above about 50%
Target sequence (Q96LD8 whole entry, looked up): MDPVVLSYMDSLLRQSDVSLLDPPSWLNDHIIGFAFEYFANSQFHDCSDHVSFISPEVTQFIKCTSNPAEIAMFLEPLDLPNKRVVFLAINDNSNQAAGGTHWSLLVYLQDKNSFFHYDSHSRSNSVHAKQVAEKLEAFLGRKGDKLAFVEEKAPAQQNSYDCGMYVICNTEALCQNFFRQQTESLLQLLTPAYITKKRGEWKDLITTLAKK
SENP8 block-2 = inhibitors of human SENP8 protease. Q96LD8. recombinant SENP8, Nedd8 substrate fluorescence. inhibition, % at 20 µM. 360,000 compounds, 0.64% hits. AID 602440; in the data active means inhibition mostly above about 40%, no sharp cut-off; inactive means mostly below about 27%
SENP8 conf = confirmation of human SENP8 protease inhibitors | shares compounds with SENP7 inh | Recombinant SENP8, Z-RLRGG-aminoluciferin luminescence, 60 min | inhibition, % at 12.5 µM | 6,200 compounds, 40% hits | AID 488912;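 active means mean inhibition across replicates above about 50%, limit read from the data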
SENP6 conf = confirmation of human SENP6 protease inhibitors. shares compounds with SENP7 inh. recombinant SENP6, Z-RLRGG-aminoluciferin luminescence. inhibition, % at 12.5 µM. 6,200 compounds, 58% hits
SENP7 confirm = human SENP7 inhibition, confirmed. shares compounds with SENP7 inh. recombinant SENP7, Z-RLRGG-aminoluciferin luminescence, 40 min. inhibition, % at 12.5 µM. 6,200 compounds, 69% hits. AID 488917
Casp3 select = selectivity test for SENP inhibitors: human caspase-3 inhibition; shares compounds with SENP7 inh; purified caspase-3, Z-DEVD-aminoluciferin luminescence, 60 min; inhibition, % at 12.5 µM; 6,200 compounds, 60% hits; AID 488918;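 active means mean inhibition above about 50%, limit read from the data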
Target sequence (P42574 28-227 limits assumed): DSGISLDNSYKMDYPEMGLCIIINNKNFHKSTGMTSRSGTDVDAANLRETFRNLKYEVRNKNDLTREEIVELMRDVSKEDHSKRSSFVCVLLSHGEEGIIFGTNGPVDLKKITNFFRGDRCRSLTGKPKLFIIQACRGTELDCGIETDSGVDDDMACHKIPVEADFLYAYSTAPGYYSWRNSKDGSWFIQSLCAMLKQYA
Luc interf = interferes with luciferase luminescence in SENP counter-screen. shares compounds with SENP7 inh. inhibition, % at 12.5 µM. Pre-incubated SENP8/Z-RLRGG-aminoluciferin, luciferase luminescence interference. 6,200 compounds, 39% hits;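 active means mean inhibition above about 50% when retested at one dose, limit read from the data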
Numbers stand for hits; n = inactive; x = no result given. Shown are actives, neighbours in structure and some others; about 5% of the full set was active somewhere.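 How the source made its calls, unless noted: active means mean inhibition above about 50% in the one-dose retest (limit read from the data); inactive means the rest.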

SMILES	SENP7 inh	EBI2 antag	AHR activator	SENP6 inh	SENP8 block-1	SENP8 block-2	SENP8 conf	SENP6 conf	SENP7 confirm	Casp3 select	Luc interf
CCN(CC)c1ccc(NC(=O)Nc2ccccc2)cc1	65	n	n	83	64	n	n	71	88	76	52
CCOC(=O)c1c(C)oc2ccc(NS(=O)(=O)c3cccs3)cc12	77.2	n	n	n	n	n	n	n	n	n	n
CCOc1ccc2nc(N3CCCCCC3)sc2c1	62	n	n	55	n	n	51	55	84	50	57
Cc1ccccc1OCC(O)Cn1c(=N)n(Cc2ccccc2)c2ccccc21 (configuration not stated)	51	n	n	n	n	n	n	n	n	n	n
CC1CC1C(=O)N(CCC1=CCCCC1)c1c(N)n(Cc2ccccc2)c(=O)[nH]c1=O (configuration not stated)	n	n	n	n	n	n	x	x	x	x	x
O=C1CCN2C=Nc3cccc4ccc1c2c34	n	n	n	69.4	59.3	n	n	n	n	n	n
COc1ccc(NC(=O)N2CCN(C(=O)C(Cc3ccc(F)cc3)NC(C)=O)CC2)cc1 (configuration not stated)	n	n	n	n	n	n	x	x	x	x	x
CC(=O)NN1C(=O)/C(=C\c2ccc(O)cc2)SC1=S	54.4	n	n	68.5	59.8	n	63.3	60.8	85.0	81.8	74.1
O=c1cc(-c2ccc(C(F)(F)F)cc2)oc2ccccc12	n	n	n	n	n	n	x	x	x	x	x
O=S(=O)(c1ccc(NC(=S)NCc2ccncc2)cc1)N1CCCCC1	n	n	n	n	n	n	x	x	x	x	x
N#C/C(=C\c1cccs1)c1nc2ccccc2[nH]1	x	n	n	x	x	n	x	x	x	x	x
COc1cc(/C=N/O)ccc1OCc1ccc(C(=O)O)cc1	100	n	n	97	96	n	97	100	104	98	99
COc1ccc(S(=O)(=O)N2CCN(CC3CC=CCC3)CC2)cc1 (configuration not stated)	n	n	n	n	n	n	x	x	x	x	x
O=S(=O)(c1ccccc1)N1CCN(c2nc(-c3cccnc3)nc3ccccc23)CC1	n	n	x	n	n	n	x	x	x	x	x
NC(N)=NC(N)=Nc1cccc2ccccc12	66.5	n	n	60.6	n	n	n	n	n	n	n
Cc1ccc(C(=O)NCc2nc3ccccc3[nH]2)o1	n	n	n	n	n	n	x	x	x	x	x
Fc1ccc2nc(N3CCCC3)sc2c1	56	n	n	n	n	n	n	n	85	69	n
O=C(Nc1ccc(Nc2ccccc2)cc1)c1ccc(Cl)cc1	n	n	n	n	n	n	x	x	x	x	x
N/C(=N\OC(=O)c1ccc2ccccc2c1)c1ccccn1	100.5	n	n	94.3	95.8	n	94.9	96.9	102.2	97.5	n
Cc1c(C(N)=O)cc([N+](=O)[O-])cc1[N+](=O)[O-]	x	n	x	x	x	n	x	x	x	x	x
CN(C)/C=C1\C(=O)N(c2ccc([N+](=O)[O-])cc2)N=C1c1ccccc1	97	n	n	98	95	62	98	99	103	95	97
N#C/C(=C\c1ccco1)c1nc2ccccc2s1	87.7	n	n	88.6	87.2	n	88.0	91.0	96.7	84.3	n
O=C(O/N=C1/CCSc2ccccc21)c1ccc(F)cc1	87	n	n	n	n	n	73	92	89	79	n
Cc1ccc(S(=O)(=O)CCC(=O)OCC(=O)Nc2cc(F)ccc2C)cc1	n	n	n	n	n	n	x	x	x	x	x
O=C1c2ccccc2-c2nnc(-c3ccccc3)cc21	99	70	n	99	96	n	n	n	n	n	n
SMILES	SENP7 inh	EBI2 antag	AHR activator	SENP6 inh	SENP8 block-1	SENP8 block-2	SENP8 conf	SENP6 conf	SENP7 confirm	Casp3 select	Luc interf
CC1(c2ccc(Cl)cc2Cl)NC(=O)N(CC(=O)NCCC2=CCCCC2)C1=O (configuration not stated)	x	n	x	x	x	n	x	x	x	x	x
CCOC(=O)c1sc(-c2ccc(OC)cc2)cc1N	51.9	n	n	70.5	n	n	n	54.5	83.3	n	n
CC(C)(C)OC(=O)C(Oc1ccccc1[N+](=O)[O-])C(=O)OC(C)(C)C	x	n	x	x	x	n	x	x	x	x	x
CSc1nnc2n(C)c3c(c(=O)n12)C1(CCCC1)Cc1ccccc1-3	n	n	n	n	n	n	x	x	x	x	x
O=C(NCc1cccnc1)c1csc([C@@H]2C[C@H](O)[C@@H](CO)O2)n1	x	n	x	x	x	n	x	x	x	x	x
Cc1cccc(-c2cc3c(nn2)-c2ccccc2C3=O)c1	100	n	n	90	95	n	n	74	88	83	n
CCN(C(=O)COC(=O)C(Cc1ccccc1)N1C(=O)c2ccccc2C1=O)C1CCS(=O)(=O)C1 (configuration not stated)	n	n	n	n	n	n	x	x	x	x	x
COc1ccc(NC(=O)c2nc[nH]c2C(=O)NCC(=O)OC(C)(C)C)cc1	n	n	n	n	n	n	x	x	x	x	x
Cc1ccc(NC(=O)CCC(=O)Nc2ccc(C)cc2)cc1	n	n	n	n	n	n	x	x	x	x	x
COc1cccc(-c2csc3ncnc(Sc4nnnn4C)c23)c1	n	n	n	n	n	n	x	x	x	x	x
COc1ccc(-c2cc(=O)c3cc(F)ccc3[nH]2)cc1	n	n	n	n	n	n	x	x	x	x	x
c1ccc(-c2csc(NC3CCCCC3)n2)cc1	n	n	n	66	n	n	83	82	95	62	67
Cc1ccc(-n2ncc3c(SCC(N)=O)ncnc32)cc1C	n	n	x	n	57	n	n	n	n	n	n
Cc1cccc(NC(=O)c2c(C)nn(-c3ccccc3)c2Cl)c1	n	n	n	n	n	n	x	x	x	x	x
CCCc1nc(SCC(=O)N2CCc3ccccc3C2)c2ccccc2n1	98.2	n	n	n	n	n	n	n	n	n	n
CC(=O)Cc1nsc(NC(=O)c2ccc(-c3ccccc3Cl)o2)n1	n	n	n	n	57	n	83	79	92	66	66
COc1ccc2c(c1)Cc1sc(NC(=O)c3ccco3)nc1-2	95	n	n	92	88	n	n	n	87	64	78
O=C(NCCCN1CCOCC1)c1nn(-c2ccccc2)c(=O)c2ccccc12	n	n	n	n	n	n	x	x	x	x	x
